Measured potencies and affinities stand elsewhere. Results filed as inconclusive are left out. Calls of active or inactive are those of the source.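 How the source made its calls: active means compounds that lower the signal with a fitted half-maximal concentration at most ten times the top valid dose; inconclusive means flat curve with moderate inhibition, or an unreliable fit; inactive means the rest.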
Target: CAAX prenyl protease 2 (Saccharomyces cerevisiae (strain ATCC 204508 / S288c)) (UniProt Q03530)
Assay: yeast Rce1 CaaX protease inhibitors, dose response, biochemical, plate reader, dry powder retest (AID 588851)

CAAX prenyl protease 2 (Saccharomyces cerevisiae (strain ATCC 204508 / S288c)), sequence (Q03530 whole entry, looked up): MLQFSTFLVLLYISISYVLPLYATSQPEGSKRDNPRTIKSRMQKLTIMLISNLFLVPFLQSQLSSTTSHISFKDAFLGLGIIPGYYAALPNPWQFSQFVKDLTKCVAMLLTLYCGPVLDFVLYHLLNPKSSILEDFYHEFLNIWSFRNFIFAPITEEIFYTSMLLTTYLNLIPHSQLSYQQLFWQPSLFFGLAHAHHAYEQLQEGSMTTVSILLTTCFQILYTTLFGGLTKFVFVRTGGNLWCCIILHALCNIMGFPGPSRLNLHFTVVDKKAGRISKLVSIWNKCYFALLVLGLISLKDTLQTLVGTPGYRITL

Compound: O=C(CCNC(=O)N1CC(=O)Nc2ccccc21)NCCc1cccc(F)c1
- outcome: inactive

— PubChem BioAssay AID588851 (Broad Institute, 2011)
